# Data taken from the supplement of paper PMC11624193, “Coupling cellular drug-target engagement to downstream pharmacology with CeTEAM” (Nature Communications, 2024).
# Where a name gives a salt, the structure may show the parent alone.
# Target: PARP1 L713F-nLuc biosensor (HCT116) (UniProt P09874)
# Assay: PARP1 L713F-nLuc/akaLuc ratio relative to DMSO control (biosensor stabilization) (fold change); higher = more PARP1 biosensor stabilization (target engagement / stabilizer), active = hit call of the paper
# Conditions: stock concentration (mM; final µM = stock mM x 1): 10; 24 h;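 active = log2 fold change beyond 2 SD from the library mean after excluding viability outliers; inactive = within 2 SD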
# Chain of PARP1 L713F-nLuc biosensor (HCT116) (P09874 whole entry L713F, looked up): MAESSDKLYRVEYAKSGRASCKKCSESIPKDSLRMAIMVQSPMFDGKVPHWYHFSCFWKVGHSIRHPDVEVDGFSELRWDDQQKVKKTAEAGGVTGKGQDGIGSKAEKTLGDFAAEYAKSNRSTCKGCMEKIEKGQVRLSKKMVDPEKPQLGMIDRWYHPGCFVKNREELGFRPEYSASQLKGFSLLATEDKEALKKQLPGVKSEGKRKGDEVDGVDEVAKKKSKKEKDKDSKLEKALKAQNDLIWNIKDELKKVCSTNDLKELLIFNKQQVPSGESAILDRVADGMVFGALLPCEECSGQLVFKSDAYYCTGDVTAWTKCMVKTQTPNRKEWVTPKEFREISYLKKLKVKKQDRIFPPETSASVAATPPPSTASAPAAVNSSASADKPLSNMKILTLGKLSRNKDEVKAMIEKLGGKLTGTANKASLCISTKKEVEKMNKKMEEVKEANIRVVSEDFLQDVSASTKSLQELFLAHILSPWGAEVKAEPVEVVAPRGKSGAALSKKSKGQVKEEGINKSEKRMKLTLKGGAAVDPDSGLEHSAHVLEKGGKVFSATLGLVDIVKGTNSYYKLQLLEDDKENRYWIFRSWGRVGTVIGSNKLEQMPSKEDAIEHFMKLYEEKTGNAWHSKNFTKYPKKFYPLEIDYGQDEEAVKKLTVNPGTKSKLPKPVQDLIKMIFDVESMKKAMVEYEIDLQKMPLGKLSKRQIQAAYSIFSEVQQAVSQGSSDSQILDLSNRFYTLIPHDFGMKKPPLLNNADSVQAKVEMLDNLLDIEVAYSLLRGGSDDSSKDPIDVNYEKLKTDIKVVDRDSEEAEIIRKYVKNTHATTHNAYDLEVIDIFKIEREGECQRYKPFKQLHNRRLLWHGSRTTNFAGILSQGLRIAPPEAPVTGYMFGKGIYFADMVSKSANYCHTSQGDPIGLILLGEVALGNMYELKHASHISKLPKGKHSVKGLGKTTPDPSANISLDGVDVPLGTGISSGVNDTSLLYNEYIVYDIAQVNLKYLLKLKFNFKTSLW
row,Structure (SMILES),PARP1 L713F-nLuc/akaLuc ratio
1,N#CCNC(=O)c1ccc(-c2ccnc(Nc3ccc(N4CCOCC4)cc3)n2)cc1 [Momelotinib (CYT387)],0.585 (inactive)
2,N#CCC1CCN(c2nc(Nc3ccc(N4CCC(O)CC4)cc3)c3c(=O)[nH]ncc3n2)CC1 [Gusacitinib],0.883 (inactive)
3,CCCC(=O)c1c(O)c(Cc2c(O)c(Cc3c(O)c(C)c(OC)c(C(=O)CCC)c3O)c(O)c(C(=O)[C@@H](C)CC)c2O)c(O)c(C)c1OC [Agrimol B],1.14 (inactive)
4,CCCC(CCC)C(=O)O [Valproic acid],1.52 (inactive)
5,CC1(C)C(=O)NC2=C1C(=O)C(=O)c1ccccc12,0.888 (inactive)
6,Cc1cc(Nc2cc3ncccc3c(N[C@@H]3C[C@H]4CC[C@@H](C3)N4CCC#N)n2)n[nH]1 [Izencitinib],0.804 (inactive)
7,Cn1ncc(Cl)c1-c1cc(C(=O)N[C@H](CN)Cc2cccc(F)c2)sc1Cl [Afuresertib (hydrochloride)],0.764 (inactive)
8,CC[C@H](C)n1cc(C)c2c(C(=O)NCc3c(C)cc(C)[nH]c3=O)cc(-c3ccc(N4CCNCC4)nc3)cc21,1.03 (inactive)
9,COc1cc2ncnc(Nc3cccc(Cl)c3F)c2cc1OC(=O)N1CCN(C)C[C@H]1C,1.31 (inactive)
10,CCNC(=O)C#Cc1ccc2c(C(=Nc3ccc(CN(C)C)cc3)c3ccccc3)c(O)[nH]c2c1,0.604 (inactive)
11,Cn1cc(C2=C(c3cn(CCCSC(=N)N)c4ccccc34)C(=O)NC2=O)c2ccccc21 [Ro 31-8220 (mesylate)],1.62 (inactive)
12,N#Cc1cc(F)cc(Oc2ccc(S(=O)(=O)C(F)F)c3c2CC(F)(F)C3O)c1 (racemic),0.759 (inactive)
13,CN(C)CCCCC(=O)Nc1ccc(NC(=S)NC(=O)c2ccc(C(C)(C)C)cc2)cc1 [Tenovin-6 (Hydrochloride)],0.665 (inactive)
14,COc1cc2ncnc(Nc3ccc(O)cc3)c2cc1OC,0.842 (inactive)
15,COc1cc(C(=O)N2C[C@H](N)CC[C@@H]2C)cc2nc(-c3cc4cccnc4n3CC3CC3)n(C)c12 [BMS-P5 (free base)],0.878 (inactive)
16,COc1ccccc1C(=O)Nc1cc2c(cc1N1CCCCC1)n(C)c(=O)n2C,1.25 (inactive)
17,Cc1ccc(NC(=O)c2ccc(CN3CC[C@H](N(C)C)C3)c(C(F)(F)F)c2)cc1Nc1nccc(-c2cncnc2)n1 [Bafetinib (INNO-406)],0.726 (inactive)
18,C[C@@H](Nc1cc(F)cc(F)c1)c1cc(C(=O)N(C)C)cc2c(=O)cc(N3CCOCC3)oc12,0.667 (inactive)
19,O=C(Nc1ccccc1-c1cn2c(CN3CC[C@@H](O)C3)csc2n1)c1ccc2ccccc2c1,0.641 (inactive)
20,CNCc1ccc(-c2[nH]c3cc(F)cc4c3c2CCNC4=O)cc1 [Rucaparib (phosphate)],5.55 (active)
21,COc1cc2c(NC3CCN(C(C)C)CC3)nc(C3CCCCC3)nc2cc1OCCCN1CCCC1,0.748 (inactive)
22,Oc1cc(O)c2cc(O)c(-c3cc(O)c(O)c(O)c3)[o+]c2c1 [Delphinidin (chloride)],1.09 (inactive)
23,N#Cc1cc(F)cc(Oc2ccc(S(=O)(=O)C(F)F)c3c2CC(F)(F)[C@H]3O)c1,0.774 (inactive)
24,NC(=O)[C@H](CCCN=C(N)CCl)NC(=O)c1ccccc1 [Cl-amidine (hydrochloride)],0.914 (inactive)
25,Nc1c(S(=O)(=O)c2ccccc2)c2nc3ccccc3nc2n1-c1ccc(F)cc1,1.04 (inactive)
26,O[C@@H]1CO[C@H]2[C@@H]1OC[C@H]2Oc1nc2nc(-c3ccc(-c4ccccc4)cc3)c(Cl)cc2[nH]1,0.439 (inactive)
27,C[C@@H](Oc1cc(-n2cnc3ccc(CN4CCN(C)CC4)cc32)sc1C(N)=O)c1ccccc1C(F)(F)F,0.601 (inactive)
28,COc1cc2c(NC3CCN(C(C)C)CC3)nc(N3CCC(F)(F)CC3)nc2cc1OCCCN1CCCC1,1.03 (inactive)
